Source: PubChem BioAssay (Tox21)
Results filed as inconclusive are left out. Where a call stands in place of a potency, no number is given. Values without a mark were called inactive. Active and inactive are the calls of the source. Calls come from the whole dose curve; as a rule, active = well fitted curve in the direction sought with a large enough effect in the repeat runs; inconclusive = weak or mixed curves; inactive = no such curve, though single readings can be large; an effect the other way counts as inactive or inconclusive.

What was measured:
[1] = target: Cytochrome P450 2D6 (Homo sapiens) (UniProt P10635); assay: Cytochrome P450 Family 2 Subfamily D Member 6 (CYP2D6) small molecule antagonists: luciferase reporter qHTS assay (AID 1671196); note: nearly all actives have a fitted effect of over 50% in size; for activity change, negative = inhibition: series mostly up to about 120 µM
Sequence of Cytochrome P450 2D6 (Homo sapiens) (P10635 whole entry, looked up): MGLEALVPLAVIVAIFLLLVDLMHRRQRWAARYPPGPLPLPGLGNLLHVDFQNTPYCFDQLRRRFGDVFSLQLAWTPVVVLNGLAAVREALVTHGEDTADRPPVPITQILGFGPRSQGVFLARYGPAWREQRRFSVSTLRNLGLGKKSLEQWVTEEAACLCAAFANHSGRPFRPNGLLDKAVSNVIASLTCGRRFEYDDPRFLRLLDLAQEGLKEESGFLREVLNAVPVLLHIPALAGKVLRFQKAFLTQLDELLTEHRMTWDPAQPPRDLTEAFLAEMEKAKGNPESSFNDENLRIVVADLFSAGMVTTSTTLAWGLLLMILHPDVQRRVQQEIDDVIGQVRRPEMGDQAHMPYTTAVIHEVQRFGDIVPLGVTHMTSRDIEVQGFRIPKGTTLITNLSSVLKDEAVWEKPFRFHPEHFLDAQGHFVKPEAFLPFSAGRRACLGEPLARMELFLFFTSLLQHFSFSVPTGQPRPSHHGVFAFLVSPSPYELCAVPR
How it was run: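 Room-temperature luminescent CYP2D6 activity assay: compound preincubated 10 min with enzyme–substrate mix, NADPH-initiated reaction 1 h, detection reagent 20 min before reading.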

[2] = target: Cytochrome P450 2C19 (Homo sapiens) (UniProt P33261); assay: Cytochrome P450 Family 2 Subfamily C Member 19 (CYP2C19) small molecule antagonists: luciferase reporter qHTS assay (AID 1671197); note: nearly all actives have a fitted effect of over 65% in size; for activity change, negative = inhibition: series mostly up to about 120 µM
Sequence of Cytochrome P450 2C19 (Homo sapiens) (P33261 whole entry, looked up): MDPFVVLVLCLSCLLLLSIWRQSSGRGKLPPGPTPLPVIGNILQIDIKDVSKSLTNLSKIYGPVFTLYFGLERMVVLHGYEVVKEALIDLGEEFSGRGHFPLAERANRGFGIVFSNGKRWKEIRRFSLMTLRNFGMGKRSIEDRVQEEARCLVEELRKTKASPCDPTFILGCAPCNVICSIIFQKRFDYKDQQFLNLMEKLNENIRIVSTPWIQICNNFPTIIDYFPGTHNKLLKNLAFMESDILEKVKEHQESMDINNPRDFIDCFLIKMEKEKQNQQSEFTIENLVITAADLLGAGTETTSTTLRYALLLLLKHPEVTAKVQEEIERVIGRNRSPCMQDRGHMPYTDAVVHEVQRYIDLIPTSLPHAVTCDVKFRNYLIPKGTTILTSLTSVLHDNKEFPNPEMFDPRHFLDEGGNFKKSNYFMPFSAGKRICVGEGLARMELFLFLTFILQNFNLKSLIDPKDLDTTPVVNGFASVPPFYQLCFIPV
How it was run: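 Light output is proportional to CYP2C19 activity: proluciferin substrate is converted to luciferin, then detected by a luciferin detection reagent that also stops the 1 h, 37C NADPH-driven reaction. Ketoconazole serves as positive control.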

[3] = target: Cytochrome P450 2C9 (Homo sapiens) (UniProt P11712); assay: Cytochrome P450 Family 2 Subfamily C Member 9 (CYP2C9) small molecule antagonists: luciferase reporter qHTS assay (AID 1671198); note: nearly all actives have a fitted effect of over 50% in size; for activity change, negative = inhibition: series mostly up to about 120 µM
Sequence of Cytochrome P450 2C9 (Homo sapiens) (P11712 whole entry, looked up): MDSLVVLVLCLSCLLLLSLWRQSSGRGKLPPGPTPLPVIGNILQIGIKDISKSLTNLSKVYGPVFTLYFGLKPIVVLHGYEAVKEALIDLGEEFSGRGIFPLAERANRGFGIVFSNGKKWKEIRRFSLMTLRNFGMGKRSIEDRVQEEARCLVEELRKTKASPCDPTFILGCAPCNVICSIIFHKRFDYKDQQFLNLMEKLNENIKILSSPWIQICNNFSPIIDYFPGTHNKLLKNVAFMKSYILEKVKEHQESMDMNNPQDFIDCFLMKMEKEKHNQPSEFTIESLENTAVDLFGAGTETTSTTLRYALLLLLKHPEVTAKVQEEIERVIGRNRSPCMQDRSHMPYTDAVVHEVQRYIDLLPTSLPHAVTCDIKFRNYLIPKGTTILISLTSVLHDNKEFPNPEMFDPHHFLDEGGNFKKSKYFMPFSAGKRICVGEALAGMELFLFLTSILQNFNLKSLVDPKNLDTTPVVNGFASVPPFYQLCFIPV
How it was run: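 CYP2C9 activity was measured with a P450-Glo proluciferin substrate. Enzyme–substrate mix was held with compound for 10 min at room temperature, then NADPH regeneration solution was added for 1 h at 37C. Luciferin product was read as luminescence.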

[4] = target: Cytochrome P450 1A2 (Homo sapiens) (UniProt P05177); assay: Cytochrome P450 Family 1 Subfamily A Member 2 (CYP1A2) small molecule antagonists: luciferase reporter qHTS assay (AID 1671199); note: nearly all actives have a fitted effect of over 50% in size; for activity change, negative = inhibition: series mostly up to about 120 µM
Sequence of Cytochrome P450 1A2 (Homo sapiens) (P05177 whole entry, looked up): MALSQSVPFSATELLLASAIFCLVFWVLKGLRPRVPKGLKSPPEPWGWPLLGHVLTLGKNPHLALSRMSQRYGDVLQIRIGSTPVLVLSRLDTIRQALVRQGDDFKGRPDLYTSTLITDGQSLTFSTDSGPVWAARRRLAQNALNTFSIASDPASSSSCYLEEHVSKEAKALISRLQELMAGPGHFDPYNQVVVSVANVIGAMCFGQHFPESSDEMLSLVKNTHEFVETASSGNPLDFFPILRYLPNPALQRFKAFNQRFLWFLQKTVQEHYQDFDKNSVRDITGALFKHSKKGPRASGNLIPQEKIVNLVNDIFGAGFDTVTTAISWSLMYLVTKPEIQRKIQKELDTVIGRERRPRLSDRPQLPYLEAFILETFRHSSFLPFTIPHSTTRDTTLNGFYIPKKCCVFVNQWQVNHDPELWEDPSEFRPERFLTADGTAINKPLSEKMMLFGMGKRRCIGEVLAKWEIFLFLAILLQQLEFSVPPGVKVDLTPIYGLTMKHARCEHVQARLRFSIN
How it was run: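 Room-temperature CYP1A2 reaction with proluciferin substrate: compounds added from DMSO, 10 min preincubation, NADPH regeneration for 1 h. Luciferin detection reagent then added; luminescence recorded as RLU.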

[5] = target: Voltage-gated inwardly rectifying potassium channel KCNH2 (Homo sapiens) (UniProt Q12809); assay: Human Ether-a-go-go-Related Gene (hERG) channel small molecule antagonists: fluorescence cell-based qHTS assay (AID 1671200); note: nearly all actives have a fitted effect of over 50% in size;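 for activity change, negative = inhibition: hERG-expressing U2OS cells given a thallium stimulus after FluxOR II dye loading; series mostly up to about 77 µM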
Sequence of Voltage-gated inwardly rectifying potassium channel KCNH2 (Homo sapiens) (Q12809 whole entry, looked up): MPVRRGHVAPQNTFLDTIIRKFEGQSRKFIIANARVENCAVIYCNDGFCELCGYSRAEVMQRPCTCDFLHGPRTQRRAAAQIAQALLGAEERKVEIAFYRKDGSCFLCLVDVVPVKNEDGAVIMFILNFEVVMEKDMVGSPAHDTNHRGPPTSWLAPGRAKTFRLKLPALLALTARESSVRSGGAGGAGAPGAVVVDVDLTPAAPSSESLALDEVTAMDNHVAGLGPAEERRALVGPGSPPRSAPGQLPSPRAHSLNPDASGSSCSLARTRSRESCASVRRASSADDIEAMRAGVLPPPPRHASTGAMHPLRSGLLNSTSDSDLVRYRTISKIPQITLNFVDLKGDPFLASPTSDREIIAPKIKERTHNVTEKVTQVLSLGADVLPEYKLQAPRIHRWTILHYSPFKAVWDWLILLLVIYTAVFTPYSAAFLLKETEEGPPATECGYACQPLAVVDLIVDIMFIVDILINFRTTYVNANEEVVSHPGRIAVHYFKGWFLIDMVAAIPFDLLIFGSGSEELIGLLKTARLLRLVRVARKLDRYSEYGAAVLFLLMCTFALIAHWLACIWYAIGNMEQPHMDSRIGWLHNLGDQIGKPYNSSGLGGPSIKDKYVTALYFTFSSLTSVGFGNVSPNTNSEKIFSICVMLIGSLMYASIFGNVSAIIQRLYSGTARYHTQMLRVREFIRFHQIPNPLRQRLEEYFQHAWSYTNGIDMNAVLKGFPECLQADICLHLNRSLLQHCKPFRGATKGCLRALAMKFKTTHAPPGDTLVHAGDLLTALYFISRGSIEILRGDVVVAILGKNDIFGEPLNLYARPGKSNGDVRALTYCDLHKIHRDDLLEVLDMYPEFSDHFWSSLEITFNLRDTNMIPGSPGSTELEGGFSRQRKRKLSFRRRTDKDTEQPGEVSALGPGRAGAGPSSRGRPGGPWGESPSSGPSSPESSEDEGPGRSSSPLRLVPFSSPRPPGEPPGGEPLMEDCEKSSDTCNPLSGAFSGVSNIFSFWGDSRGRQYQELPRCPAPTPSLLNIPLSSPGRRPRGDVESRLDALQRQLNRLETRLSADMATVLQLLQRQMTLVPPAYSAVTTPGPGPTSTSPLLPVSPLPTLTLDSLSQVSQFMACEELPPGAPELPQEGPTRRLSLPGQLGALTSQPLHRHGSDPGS
How it was run: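 Quantitative HTS in hERG-U2OS cells: thallium entry through the channel reports activity, read as continuous 480/540 nm fluorescence over 2 min after stimulus addition.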

[6] = target: Cytochrome P450 3A4 (Homo sapiens) (UniProt P08684); assay: Cytochrome P450 Family 3 Subfamily A Member 4 (CYP3A4) small molecule antagonists: luciferase reporter qHTS assay (AID 1671201); note: nearly all actives have a fitted effect of over 50% in size; for activity change, negative = inhibition: series mostly up to about 120 µM
Sequence of Cytochrome P450 3A4 (Homo sapiens) (P08684 whole entry, looked up): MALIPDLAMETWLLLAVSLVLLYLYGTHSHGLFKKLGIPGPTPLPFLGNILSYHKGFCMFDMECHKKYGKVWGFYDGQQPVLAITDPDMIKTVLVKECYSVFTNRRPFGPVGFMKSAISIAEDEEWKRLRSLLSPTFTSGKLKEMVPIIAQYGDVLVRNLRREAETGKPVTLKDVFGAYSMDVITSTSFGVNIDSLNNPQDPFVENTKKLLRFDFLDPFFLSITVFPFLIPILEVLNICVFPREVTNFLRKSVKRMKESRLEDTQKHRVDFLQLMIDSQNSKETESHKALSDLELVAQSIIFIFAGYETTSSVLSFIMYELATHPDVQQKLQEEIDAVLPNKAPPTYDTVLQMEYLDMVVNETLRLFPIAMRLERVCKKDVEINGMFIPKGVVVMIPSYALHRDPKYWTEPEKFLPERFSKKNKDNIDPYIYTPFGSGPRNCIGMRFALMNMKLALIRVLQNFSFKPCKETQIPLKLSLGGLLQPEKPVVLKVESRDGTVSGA
How it was run: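 Inhibition of CYP3A4 is measured as loss of light: the enzyme converts a proluciferin substrate to luciferin, detected luminescently. Reaction ran 1 h at room temperature with NADPH regeneration after a 10 min compound preincubation.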
Potency is the fitted concentration of half-maximal effect.

N#CCCCC(C#N)CCC#N (centres undefined)
Potency [1]: inactive | Potency [2]: inactive | Potency [3]: 39.9 µM (active) | Potency [4]: inactive | Potency [5]: inactive | Potency [6]: inactive

O=C(O)c1cccc(C(=O)O)c1C(=O)O
Potency [1]: 40.3 µM (active) | Potency [2]: 71.7 µM (active) | Potency [3]: inactive | Potency [4]: inactive | Potency [5]: inactive | Potency [6]: inactive

OCCCO
Potency [1]: inactive | Potency [2]: inactive | Potency [3]: inactive | Potency [4]: inactive | Potency [5]: inactive | Potency [6]: inactive

O=C(O)c1ccccc1[N+](=O)[O-]
Potency [1]: inactive | Potency [2]: inactive | Potency [3]: inactive | Potency [4]: inactive | Potency [5]: inactive | Potency [6]: inactive

Cc1ccc(Cl)c(OCC(O)CNC(C)(C)C)c1 (centres undefined)
Potency [1]: 1.1 µM (active) | Potency [2]: inactive | Potency [3]: inactive | Potency [4]: inactive | Potency [6]: inactive

COc1ccc(C(=O)c2ccc(C)cc2)c(O)c1
Potency [1]: 40.4 µM (active) | Potency [2]: 5.08 µM (active) | Potency [3]: 22.7 µM (active) | Potency [4]: 20.2 µM (active) | Potency [6]: inactive

CC(=O)c1cccnc1
Potency [1]: inactive | Potency [2]: inactive | Potency [3]: inactive | Potency [4]: inactive | Potency [5]: inactive | Potency [6]: inactive

Sc1nc(S)nc(S)n1
Potency [1]: inactive | Potency [2]: inactive | Potency [4]: inactive | Potency [5]: inactive | Potency [6]: inactive

CCC(=O)O[C@]1(C(=O)COC)[C@@H](C)C[C@H]2[C@@H]3CCC4=CC(=O)C=C[C@]4(C)C3(F)[C@@H](O)C[C@@]21C (some centres undefined)
Potency [1]: 15.5 µM (active) | Potency [2]: inactive | Potency [4]: inactive | Potency [5]: inactive

CCCCCC1CCC(=O)O1 (centres undefined)
Potency [1]: inactive | Potency [2]: inactive | Potency [3]: 89.4 µM (active) | Potency [5]: inactive | Potency [6]: inactive

c1ccc(CN(Cc2ccccc2)Cc2ccccc2)cc1
Potency [1]: 7.96 µM (active) | Potency [3]: 31.7 µM (active) | Potency [4]: 20 µM (active) | Potency [5]: 24.5 µM (active) | Potency [6]: inactive

CCCCCCCCOCCCN
Potency [1]: 6.33 µM (active) | Potency [3]: 28.3 µM (active) | Potency [4]: 6.33 µM (active) | Potency [5]: 43.6 µM (active)

CCCCCCC/C=C/C=O
Potency [1]: 39.9 µM (active) | Potency [2]: 79.6 µM (active) | Potency [5]: inactive | Potency [6]: inactive

COC(=O)C(C)(C)C
Potency [1]: inactive | Potency [2]: 32.2 µM (active) | Potency [4]: 40.5 µM (active) | Potency [5]: inactive | Potency [6]: inactive

CCCC(=O)OCc1ccccc1
Potency [1]: inactive | Potency [3]: inactive | Potency [4]: inactive | Potency [5]: inactive | Potency [6]: inactive

CCC(C(=O)O)c1ccc(N2Cc3ccccc3C2=O)cc1 (centres undefined)
Potency [1]: 15.5 µM (active) | Potency [2]: 21.9 µM (active) | Potency [5]: inactive | Potency [6]: inactive

CCCc1ccc(OC)cc1
Potency [1]: inactive | Potency [2]: 63.7 µM (active) | Potency [5]: inactive

CC(C)CCCCCOC(=O)CS
Potency [1]: 25.2 µM (active) | Potency [3]: 71 µM (active) | Potency [4]: inactive | Potency [5]: inactive

CCCCCCCCS
Potency [1]: inactive | Potency [3]: inactive | Potency [4]: inactive | Potency [5]: inactive

CCCCCCCCCCCCSCCOCCO
Potency [1]: inactive | Potency [3]: 24.5 µM (active) | Potency [4]: 15.5 µM (active) | Potency [5]: inactive | Potency [6]: inactive

C=C(C)C(=O)OCCCCCCCCCCOC(=O)C(=C)C
Potency [1]: 35.6 µM (active) | Potency [2]: inactive | Potency [4]: 44.8 µM (active) | Potency [6]: inactive

CCC[Si](OC)(OC)OC
Potency [1]: inactive | Potency [2]: 71 µM (active) | Potency [5]: inactive | Potency [6]: inactive

C/C(=C\C(C)CC(C)CC(C)C)C1CC(=O)OC1=O (centres undefined)
Potency [1]: 35.6 µM (active) | Potency [3]: 56.4 µM (active) | Potency [4]: inactive | Potency [5]: inactive | Potency [6]: inactive

CC(C)CCCCCCCOC(=O)c1ccc(C(=O)OCCCCCCCC(C)C)c(C(=O)OCCCCCCCC(C)C)c1
Potency [1]: inactive | Potency [2]: inactive | Potency [5]: inactive

CC(=O)Nc1ccn(C2COC(COC(=O)c3ccccc3)O2)c(=O)n1 (centres undefined)
Potency [1]: inactive | Potency [2]: inactive | Potency [4]: 24.5 µM (active) | Potency [5]: inactive | Potency [6]: inactive

CNc1ccccc1
Potency [1]: inactive | Potency [2]: 31.7 µM (active) | Potency [4]: inactive | Potency [5]: inactive | Potency [6]: inactive

CCCCCCCCCCCCCCCCCCCl
activity change, negative = inhibition [1]: -4.65% [at 10.5 µM] | activity change, negative = inhibition [3]: -2.7% [at 10.5 µM] | activity change, negative = inhibition [4]: -4.9% [at 10.5 µM] | activity change, negative = inhibition [5]: 6.07% [at 6.97 µM] | activity change, negative = inhibition [6]: -1.1% [at 10.5 µM]

CCC(CC)C(=O)O
Potency [1]: inactive | Potency [3]: inactive | Potency [4]: inactive | Potency [5]: inactive

O=C1C=CCCC1
Potency [1]: inactive | Potency [3]: inactive | Potency [4]: inactive | Potency [5]: inactive

CCCCCCCCCCCC(=O)OCC
Potency [1]: inactive | Potency [2]: inactive | Potency [4]: inactive | Potency [5]: inactive | Potency [6]: inactive

CO[C@@H]1COCC[C@@H]1N[C@@H]1CC[C@@](C(=O)N2CCc3ncc(C(F)(F)F)cc3C2)(C(C)C)C1
Potency [1]: 35.4 µM (active) | Potency [3]: inactive | Potency [4]: inactive | Potency [5]: inactive

O=C(O)c1cccnc1Nc1cccc(C(F)(F)F)c1
Potency [1]: inactive | Potency [2]: inactive | Potency [5]: inactive | Potency [6]: inactive

O=C1c2ccccc2C(=O)C1c1ccc2ccccc2n1
Potency [1]: inactive | Potency [2]: 3.14 µM (active) | Potency [4]: 2.22 µM (active) | Potency [5]: inactive | Potency [6]: 1.77 µM (active)

O=C(OC1C[C@H]2CC[C@@H](C1)[N+]21CCCC1)C(O)(c1ccccc1)c1ccccc1 (some centres undefined)
Potency [1]: 4.9 µM (active) | Potency [3]: inactive | Potency [4]: inactive | Potency [5]: inactive

Cc1c(N=C=O)cccc1N=C=O
Potency [1]: inactive | Potency [2]: 72.4 µM (active) | Potency [5]: inactive

CC(O)C(C)O (centres undefined)
Potency [1]: inactive | Potency [2]: inactive | Potency [5]: inactive | Potency [6]: inactive

CO[C@@H]1[C@@H](O[C@@H]2O[C@H](C)[C@@H](O[C@H]3C[C@@](C)(O)[C@@H](O)[C@H](C)O3)[C@H](N(C)C)[C@H]2O)[C@@H](CC=O)C[C@@H](C)[C@@H](O[C@@H]2CC[C@H](N(C)C)[C@@H](C)O2)/C=C/C=C/C[C@@H](C)OC(=O)C[C@H]1OC(C)=O
Potency [1]: inactive | Potency [3]: inactive | Potency [4]: inactive | Potency [5]: inactive

O=c1[nH][nH]c2ccccc12
Potency [1]: inactive | Potency [2]: 81.2 µM (active) | Potency [4]: 10.2 µM (active) | Potency [5]: inactive | Potency [6]: 32.3 µM (active)

Clc1cc(Cl)c2c(c1)N=C1CCCCCN1C2
Potency [1]: 2.75 µM (active) | Potency [3]: inactive | Potency [4]: 5.49 µM (active) | Potency [5]: 9.52 µM (active)

C=Cc1ccc(C=C)cc1
Potency [1]: inactive | Potency [3]: inactive | Potency [4]: inactive | Potency [5]: inactive

CCC(C)CCCC(C)(C)O (centres undefined)
Potency [1]: inactive | Potency [2]: inactive | Potency [4]: inactive | Potency [5]: inactive | Potency [6]: inactive

O=C(O)c1ccccc1-n1cc(C(=O)O)c(=O)c2cc(Nc3c(F)cc(F)cc3Cl)c(Cl)cc21
Potency [1]: inactive | Potency [2]: inactive | Potency [4]: inactive | Potency [5]: inactive | Potency [6]: inactive

Cc1c(Nc2ncccc2C(=O)O)cccc1C(F)(F)F
Potency [1]: inactive | Potency [2]: inactive | Potency [5]: inactive | Potency [6]: inactive

CC(C)=CCC[C@H](C)CCO
Potency [1]: inactive | Potency [2]: 71 µM (active) | Potency [4]: inactive | Potency [5]: inactive | Potency [6]: 63.3 µM (active)

CS(C)=O
Potency [1]: inactive | Potency [2]: inactive | Potency [4]: inactive | Potency [5]: inactive | Potency [6]: inactive

CCCC1CCOC(C)S1 (centres undefined)
Potency [1]: inactive | Potency [3]: inactive | Potency [4]: inactive | Potency [5]: inactive

Cc1ccc(NC(=O)c2ccc(CN3CCN(C)CC3)cc2)cc1Nc1nccc(-c2cccnc2)n1
Potency [1]: inactive | Potency [3]: inactive | Potency [4]: inactive

Clc1ccccc1-c1nc(-c2ccncc2)no1
Potency [1]: 13.8 µM (active) | Potency [2]: 0.977 µM (active) | Potency [4]: 0.512 µM (active) | Potency [5]: inactive | Potency [6]: 30.9 µM (active)

O=C(c1ccco1)N1CCNCC1
Potency [1]: inactive | Potency [3]: inactive | Potency [4]: inactive | Potency [5]: inactive | Potency [6]: inactive

COc1cccc([C@H](O)C2CCN(CCc3ccc(F)cc3)CC2)c1OC
Potency [1]: 2 µM (active) | Potency [3]: inactive | Potency [4]: inactive | Potency [6]: inactive

CC(C)C[C@H](NC(=O)[C@H](Cc1ccccc1)NC(=O)c1cnccn1)B(O)O
Potency [1]: inactive | Potency [4]: 24.5 µM (active) | Potency [5]: inactive

COc1ccc(/C=C/c2cc(OC)cc(=O)o2)cc1
Potency [1]: inactive | Potency [3]: inactive | Potency [4]: 9.15 µM (active) | Potency [5]: inactive | Potency [6]: inactive

Clc1cccc(C(c2ccc3nc[nH]c3c2)n2ccnc2)c1 (centres undefined)
Potency [2]: 2.75 µM (active) | Potency [3]: 8.71 µM (active) | Potency [4]: 15.5 µM (active) | Potency [5]: inactive
